# Experimental data published in the supplement of paper PMC6555819.
# Legend:
# Assay in all cases: PBM binding z-score (relative to random genomic background probes); higher = stronger binding; sequences stand for … in GC…GCGATTGACAGCGTAGAATGAAGG
# [1] = tested on: RARb homodimer (NR concentration 270 nM)
# Method in brief: (§1)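 Binding z-scores were set against random background probes. The data came from custom Agilent 4×180K protein-binding microarrays carrying double-stranded probes with 34-nt variable regions, incubated 1 h with ligand-free nuclear receptor dimers. Partner-specific antibodies detected binding, and scanned fluorescence was regression-normalized.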
# [2] = tested on: RARg:RXRa (NR concentration 270 nM, RXRa partner concentration 90 nM)
# Method in brief: as §1
# [3] = tested on: RARg homodimer (NR concentration 270 nM)
# Method in brief: as §1
# [4] = tested on: RXRa DBDmut IVT, anti-RXR (DBD mutation: RXRa K156A/R161A, NR concentration 90 nM)
# Method in brief: as §1
# [5] = tested on: RXRa homodimer (NR concentration 180 nM)
# Method in brief: as §1
# [6] = tested on: THRa:RXRa (NR concentration 90 nM, RXRa partner concentration 90 nM)
# Method in brief: as §1
# [7] = tested on: THRa homodimer (NR concentration 90 nM)
# Method in brief: as §1
# [8] = tested on: VDR homodimer (NR concentration 270 nM)
# Method in brief: as §1
Sequence,PBM binding z-score [1],PBM binding z-score [2],PBM binding z-score [3],PBM binding z-score [4],PBM binding z-score [5],PBM binding z-score [6],PBM binding z-score [7],PBM binding z-score [8]
GGAACGCGGGCAAGTTGATAGCAGAGTTTGATGG,-0.349,-0.36,-0.0011,0.0062,-0.242,-0.844,-0.922,-0.495
AGAATGAGGTTATACGTAGATCAGGTAAGAAAGT,1.16,1.68,1.19,1.81,2.31,2.39,1.01,0.844
CCTGCTAGGTAAATGGTCAGCTAAAGCAGCTCGC,-0.0242,-0.351,-0.323,-0.0563,-0.478,-0.113,-0.416,-0.618
CAAACTAGGTCACGGTCAAAGTCGGTTTGTGCCA,4.62,4.99,5.89,2.12,3.82,3.94,2.34,1.7
CAGCCTTGGTCAGGGCCAGTATAGGAGGAACGTT,0.149,-0.144,0.23,-1.06,-0.491,-0.654,-0.63,-0.985
CAAACTGGGTCAAGGTCAAAGTCGGTTTGTGCCA,4.97,5.77,6.18,3.04,5.91,4.27,3.47,4.24
TTACCAAGGTGAAGGTCGTTTATCCCTCTGTAGA,1.99,1.2,1.11,0.869,1.49,2.5,1.18,1.61
GCTATTAGTTGAAAGGGCGACCGAATGATTCTCG,0.767,0.148,0.219,0.775,0.22,-0.155,-0.468,0.16
AGAACGAGGGCAATGAGATGATAGCACGGGTGGC,0.913,0.982,1.72,1.59,0.713,0.651,0.199,0.718
TCTTGTAGATCAAAGGTTAAGCAAGCCGAAGCCT,1.9,1.98,0.759,0.824,3.56,1.51,-0.503,-0.138
TCGAGTAGGTTACCAATGGGGCCTTCAGCTTTCT,0.0421,0.0942,-0.234,0.173,0.293,-0.167,-0.919,-0.944
ATCGAAAGGTCGAGGTGAGTATCGAGAAAGGGAA,2.53,4.33,4.51,0.532,4.17,2.65,0.543,0.173
TTACCAAGGTGAAGGTAGTTGATCCCTCTGTAGA,0.8,0.328,0.323,-0.443,0.761,1.84,0.575,-0.396
ATCTCTAGGTAAGACGCAGTTCAGTGAAGAACGC,0.117,0.165,0.097,0.0393,-0.00227,0.223,-0.325,0.544
